# Source: PubChem BioAssay
# Most compounds without a hit are left out; they make up all but 2.7% or so of the library.
# SENP6 block = SENP6 protease inhibition. inhibition, % at 10 µM. 330,000 tested, 1.8% active. Recombinant SENP6 catalytic domain, aminoluciferin luminescence;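 active means inhibition above about 50% at the single tested dose, limit read from the data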
# SENP8 block-1 = inhibitors of human SENP8 protease. Q96LD8. recombinant SENP8, Nedd8 substrate fluorescence. inhibition, % at 20 µM. 360,000 tested, 0.64% active. AID 602440; in the data active means inhibition mostly above about 40%, no sharp cut-off; inactive means mostly below about 27%
# HSP90 refold inh = inhibitors of HSP90 luciferase refolding in rabbit reticulocyte lysate; luciferase refolding luminescence, 3 h; inhibition, % at 5.6 µM; 290,000 tested, 0.91% active; AID 1789;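 active means inhibition above the screen-wide mean plus 3 SD, computed separately per campaign, cut at about 16% in these data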;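 further: inhibitors lower the luminescence because luciferase stays unfolded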
# SENP8 block-2 = SENP8 protease inhibition; Q96LD8; purified SENP8, Z-RLRGG-aminoluciferin cleavage, luminescence; inhibition, % at 10 µM; 330,000 tested, 1.2% active; in the data active means inhibition above about 50%
# SENP7 block = SENP7 protease inhibition; Q9BQF6; recombinant SENP7, Z-RLRGG-aminoluciferin luminescence, 40 min; 330,000 tested, 1.5% active; inhibition, % at 5 µM;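 active means inhibition above about 50% at the single test dose, limit read from the data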
# Target sequence (Q9BQF6 706-1050 limits assumed): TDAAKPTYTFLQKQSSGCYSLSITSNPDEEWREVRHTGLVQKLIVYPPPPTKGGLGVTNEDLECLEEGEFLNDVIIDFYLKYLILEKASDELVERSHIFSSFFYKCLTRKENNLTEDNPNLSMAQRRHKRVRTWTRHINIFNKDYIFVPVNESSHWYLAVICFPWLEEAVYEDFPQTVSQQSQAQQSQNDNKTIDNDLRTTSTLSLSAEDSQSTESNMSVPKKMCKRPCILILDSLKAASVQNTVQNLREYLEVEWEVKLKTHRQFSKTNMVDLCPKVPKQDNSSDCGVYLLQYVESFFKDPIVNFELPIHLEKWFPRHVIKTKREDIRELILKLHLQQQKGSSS
# HSP90 inh confirm = confirmation of HSP90 inhibitors | 2,300 tested, 64% active | shares compounds with HSP90 refold inh | inhibition, % at 5.9 µM | AID 1846 | rabbit reticulocyte lysate, luciferase refolding luminescence, 3 h; in the data active means inhibition above about 18%
# FLuc counter = counter-screen for HSP90 inhibitors: inhibitors of firefly luciferase; purified native firefly luciferase, luminescence; inhibition, % at 5.9 µM; shares compounds with HSP90 refold inh; 2,300 tested, 48% active;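 active means inhibition above the mean inhibition of all tested sample wells plus 3 SD, cut at about 10% in these data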
# Hits are given with their value; . = inactive; / = no result given.
SMILES,SENP6 block,SENP8 block-1,HSP90 refold inh,SENP8 block-2,SENP7 block,HSP90 inh confirm,FLuc counter
Cc1ccc(NC(=S)NC(=O)C2CC2)c(C)c1,.,.,31,.,.,.,.
CC(=O)NC(c1cccs1)c1cc(Cl)c2ccccc2c1O (stereo not drawn),.,.,/,.,.,/,/
CCC(C)c1ccc2oc(-c3ccc(NC(=O)Cn4cnc5c(=O)n(C)c(=O)n(C)c54)cc3)nc2c1 (stereo not drawn),.,.,26,.,.,27,18
CN1CCCC(OC(=O)c2cccc(S(=O)(=O)N3CCCCCC3)c2)C1 (stereo not drawn),.,.,.,.,.,/,/
COc1ccccc1Nc1nc(-c2sc(NC(=O)c3ccccc3)nc2C)cs1,.,.,47.2,.,.,24.1,.
C[C@@H]1CN([C@H](C)CO)C(=O)CCCn2nncc2CO[C@H]1CN(C)C(=O)c1ccc(N2CCN(C)CC2)cc1,/,.,/,/,/,/,/
O=C(NCCN1CCOCC1)c1cccc2c1C(=O)c1ccc(N3CCCC3)cc1S2(=O)=O,.,.,/,.,.,/,/
Cc1ccc(N2CC(O)=C(c3nc4ccccc4c(=O)[nH]3)C2=N)cc1C,.,.,25,.,.,.,.
O=S(=O)(Nc1cc(Cl)ccc1-n1cncn1)c1ccc(F)cc1,.,.,/,.,.,/,/
COc1ccccc1Nc1nc(-c2sc(NC(=O)c3ccc([N+](=O)[O-])cc3)nc2C)cs1,.,/,72.2,.,.,22.6,.
COCCn1c(C)cc(C2=NNC(=Nc3ccccc3F)SC2)c1C,.,.,77,.,.,62,55
CC1(C)C(=O)NCCN1C(=O)CC1C(=O)NCCN1CC(c1ccccc1)c1ccccc1 (stereo not drawn),.,.,24,.,.,.,.
C=CCOc1ccc(C2NC(=S)NC3=C2CCc2ccccc23)cc1 (stereo not drawn),.,.,20,.,.,42,52
Cc1[nH]n(-c2ccccc2)c(=O)c1N=Nc1ccc(F)cc1,.,.,.,.,.,/,/
COCCn1c(C)cc(C2=NNC(=Nc3ccccc3)SC2)c1C,.,.,51,.,.,39,33
CCN(CC)CCN(Cc1cc2cc3c(cc2[nH]c1=O)OCO3)C(=S)NC,.,.,29,.,.,.,.
CC(=O)Nc1nc2c(ncn2COCCOC(C)=O)c(=O)[nH]1,/,/,.,/,/,/,/
Oc1ccccc1Nc1nc(NCc2ccco2)c2ccccc2n1,.,.,28,.,.,.,.
O=C(O)c1ccccc1C(=O)N1CCc2c([nH]c3ccccc23)C1C(F)(F)F (stereo not drawn),.,.,.,.,.,/,/
Cc1ccc2oc(/N=C(\N)NC(=O)C(C)(C)C)nc2c1,.,.,81.1,.,64.8,84.5,82.9
COc1ccc(OC)c(N=Nc2c(O)c3ccccc3[nH]c2=O)c1,/,.,/,/,/,/,/
O=C1OCC(CO)(CO)N=C1NNc1ccccc1[N+](=O)[O-],.,.,21,.,.,.,.
CC1Cc2cc(/C(O)=C3/C(=O)C(=O)N(Cc4ccco4)C3c3cccs3)ccc2O1 (stereo not drawn),.,.,36,.,.,.,.
COc1ccc(Oc2ccc(C(F)(F)F)cc2N)cc1,.,.,.,.,.,/,/
CC(=O)/C=C(\C)Nc1ccccc1O,.,.,18,.,.,26,.
SMILES,SENP6 block,SENP8 block-1,HSP90 refold inh,SENP8 block-2,SENP7 block,HSP90 inh confirm,FLuc counter
Cc1nnc(NC(=O)C2(c3ccccc3)CCOCC2)s1,.,.,.,.,.,/,/
COc1ccc(N=Cc2oc3ccc4ccccc4c3c2O)cc1,.,.,.,.,.,/,/
CN(C)c1ccc(CNCCC(Cc2ccccc2)c2ccco2)cc1 (stereo not drawn),.,.,19,.,.,.,.
Cc1nc(NC(=O)c2ccccc2)sc1-c1csc(Nc2cccc(F)c2)n1,.,/,36.6,.,.,27.8,.
Cc1ccc2c(c1C)NC(=O)CC(c1ccccc1O)=N2,.,.,.,.,.,/,/
COc1ccc(-c2onc3ccc(C(=O)/C=C/N(C)C)cc23)cc1,.,.,30.6,.,.,.,.
Cn1c(-c2ccc(F)cc2)cnc1SCC(=O)N1CCCCC1,.,.,18.5,.,.,27.5,18.9
O=C(O)C1=C[C@H](c2ccccc2)C[C@H](OCCCCO)O1,.,.,/,.,.,/,/
COc1ccc(N2CCC(CNC(=S)Nc3cccc(OC)c3)C2)cc1 (stereo not drawn),.,/,18,.,.,.,.
CC(C)(C)OC(=O)N1CCC(CNC(=O)c2ccc(F)cc2F)CC1,.,.,.,.,.,/,/
COc1ccccc1N1CCN(/N=C/c2ccc(O)c(O)c2)CC1,.,/,.,.,.,/,/
COCCNC(=O)C1CCN(S(=O)(=O)N2CCC3(CC2)OCCO3)CC1,.,.,.,.,.,/,/
